# Data: PubChem BioAssay AID1347416 (National Center for Advancing Translational Sciences (NCATS), 2020)
# Among all 4,100 compounds or so, about 1,600 (39%) were called active. Not shown: some 25% with an inconclusive outcome. Calls come from the whole dose curve; as a rule, active = well fitted inhibition curve with a large enough effect; inconclusive = small, poorly fitted or top-dose-only effect; inactive = no such curve, though single readings can be large or run the other way. Some of the results follow. Entries that show only a call come without a potency.
# Experiment: qHTS Validation assay for Inhibitors of Plasmodium falciparum Dd2 growth in vitro; note: nearly all actives have a fitted effect of over 70% in size
# Details: P. falciparum Dd2 in RBCs, SYBR Green growth, 72 h; series mostly up to 28.7 µM
# Description: Malaria, a parasitic disease spread to humans through the bite of a Plasmodium infected Anopheles mosquito, continues to be a global health burden affecting millions of people, with an estimated 228 million cases and 405,000 deaths in 2018. Concerns about safety and limitations of current antimalarial treatments strongly emphasize the need to develop new therapeutic options. The scarce number of chemotypes and validated drug targets with efficacy against the liver stage, have hindered development of new antimalarials. To address this, a chemoprophylactic drug discovery effort was conducted through a combined phenotypic high-throughput asexual blood stage and liver stage screen, providing a robust foundation to identify liver-stage active lead chemotypes. Compounds were initially screened against Plasmodium falciparum Dd2 strain parasites using a in vitro SYBRGreen-1 based 72 hr proliferation assay to identify novel chemotypes to advance to liver stage assays. NIH/NCATS Early Translation Branch Assay Submitter (PI): Anton Simeonov Ph.D.
# […] Assay Protocol: PROTOCOL TABLE (as described by Inglese et al., 2007) SEQUENCE No. (e.g., 1, 2, 3, etc.); PARAMETER (e.g., Cells, Incubation, Reagent, etc.); VALUE; DESCRIPTION SEQUENCE, Parameter, Description 1; Reagent; 3 uL complete malaria growth medium, 1536 TC treated Black clear bottom plate 2; Controls; 23 nL positive control artesunate (300 nM final) to column 1; Neutral control DMSO to columns 2-4 3; Compound; 23 nL of compounds in dose response concentration (29 uM to 0.5 nM final) 4; Reagent; 5 uL malaria infected red blood cells (2.5% hematocrit final, 0.3% parasitemia 5; Time; 72 hours at 37C (5% O2, 5% CO2, 90% N2; 95% Rh) 6; Reagent; 2 uL lysis buffer/SYBRGreen-1, 25 sec shake immediately following dispense 7; Time; ~16 hours at 37C (5% O2, 5% CO2, 90% N2; 95% Rh) 8; Detector; EnVision (PerkinElmer) bottom read at 485/14nm excitation and 535/25 nm emission NOTES (numbers refer to sequence above): 1; Complete Malaria Growth Media: 1X RPMI-1640 w/L-glutamine, 5.5g/L Albumax II, 367 uM Hypoxanthine, 25 mM HEPES, 0.25% Sodium Bicarbonate, 35 uM Gentamicin sulfate 2; Controls were added using the Kalypsis Pintool (Wako USA) equipped with 1536 pinhead 3; Compounds were added in a 7-point, titration with a high final concentration of 29 uM by Pintool from seven inter-plate titrations of library plates and two DMSO control plates at the beginning and end (see Yasgar et al., 2008). 4; Red blood cells infected with Plasmodium falciparum Dd2 parasites were used. 6; Lysis buffer: 20 mM Tris-HCl, 10 mM EDTA, 0.16% Saponin, 1.6% Triton-X, 10X SYBR Green. REFERENCE: Inglese J, Shamu CE, Guy RK. 2007. Reporting data from high-throughput screening of small-molecule libraries. Nat Chem Biol. doi:10.1038/nchembio0807-438 Yasgar A, Shinn P, Jadhav A, Auld D, Michael S, Zheng W, Austin CP, Inglese J, Simeonov A. 2008. Compound Management for Quantitative High-Throughput Screening. J Lab Autom 13:79-89. doi:10.1016/j.jala.2007.12.004
# Potency is the fitted concentration of half-maximal effect.
row,Compound,Potency
1,COc1cccc(CN2C(=O)OC3(CCN(Cc4ccccc4OC)CC3)C2(C)c2cccnc2)c1 (stereo not given),4.73 µM (active)
2,NCCc1cccc(CN2CCCC(COc3ccccc3F)C2)c1 (stereo not given),2.66 µM (active)
3,CC1CCCCN1c1ccc(N)cc1C(N)=O (stereo not given),inactive
4,CC(=O)Nc1nc2ccccc2n1Cc1ccc(Cl)cc1,8.41 µM (active)
5,COC(=O)c1ccc(CN2C(=O)[C@@H]3C[C@@H](O)CN3C3(CN(Cc4ccc(F)cc4)C3)C2=O)cc1,inactive
6,O=C1CC2(CCN(CC3CCCCC3)CC2)Oc2cc(Cl)ccc21,1.5 µM (active)
7,O=C1CC2(CCN([S+](=O)([O-])c3cccc(C(F)(F)F)c3)CC2)Oc2ccccc2N1c1ccccc1,6.68 µM (active)
8,O=C(CCS(=O)(=O)c1cc(Br)cc2c1N(C(=O)C1CC1)CC2)Nc1ccc(C(F)(F)F)cc1,1.33 µM (active)
9,COc1cccc(/C(C#N)=C/c2c(-c3ccc(Cl)cc3)nc3c(C)cccn23)c1,5.96 µM (active)
10,CC(=O)N1CCCC(c2nn(C)c(=O)n2C2CCCC2)C1 (stereo not given),inactive
11,CC1CC(C)CN(C(=O)c2ccc3ccccc3c2)C1 (stereo not given),2.37 µM (active)
12,CC(C)(C)C(=O)NC(=S)Nc1ccccc1N1CCCC1,inactive
13,COc1ccc2[nH]cc(CCNC(=O)C3(Cc4ccccc4)CCCCC(=O)N3)c2c1 (stereo not given),5.96 µM (active)
14,Cc1ccc(Cl)cc1NC(=O)CCn1cnc2ccccc2c1=O,inactive
15,O=C(COc1ccc(Cl)cc1)N1C[C@@H](CO)[C@H](c2ccccn2)C1,inactive
16,CC(C)Oc1ccc2c(NC(=O)c3ccn(C)n3)nn(CC(F)(F)F)c2c1,inactive
17,CN(C)C[C@H]1C[C@@H](CO)CN(C(=O)c2ccccc2OC(F)(F)C(F)F)C1,inactive
18,Cc1cccc(Cn2nnc(C(=O)Nc3cc(C)ccc3C)c2N)c1,inactive
19,Cc1ccc(C(=O)NCCc2noc(C3CC3)n2)cc1C,inactive
20,CCOC(=O)c1nnn(-c2nonc2-n2cccc2)c1CN1CCCCC1,7.5 µM (active)
21,Cc1ccc(Cl)cc1NC(=O)c1cc(S(=O)(=O)N2CCOCC2)cn1C,inactive
22,O=C(NCCc1c[nH]c2ccccc12)c1cncc(Br)c1,inactive
23,COc1cccc(CCC(=O)NC2CCN(C(=O)c3cc4c(=O)[nH]c(C)cn4n3)CC2)c1,inactive
24,CC(=O)c1ccc(NC(=O)c2noc3c2CCC3)cc1,inactive

row,Compound,Potency
1,CN1CCN(C(=O)C2(N(C)CCc3ccccc3)Cc3ccccc3C2)CC1,2.66 µM (active)
2,Cc1ccccc1-c1nccn2c(C3CN(Cc4ccccc4O)C3)ncc12,5.44 µM (active)
3,CS(=O)(=O)N1CCC(C2CCN(C(=O)Cc3ccc(Cl)cc3)C2)CC1 (stereo not given),inactive
4,Cc1noc([C@@H]2CN(C(=O)c3cccc(C(F)(F)F)c3)C[C@H]2C(N)=O)n1,inactive
5,c1cncc(-c2nnc(-c3cccnc3)nn2)c1,inactive
6,CCOC(=O)c1ccccc1NC(=O)c1cn(CC(C)C)c(=O)c2cc(OC)c(OC)cc12,8.41 µM (active)
7,CC(C)c1ccc(-c2noc(SCC(=O)N3CCN(c4ccc(F)cc4)CC3)n2)cc1,0.668 µM (active)
8,COc1cc(O)c(C(CCN2CCCC(C)C2)c2ccc3c(c2)OCO3)c(OC)c1 (stereo not given),0.531 µM (active)
9,CCNC(=O)N1CCCCCC1CN1CCc2ccccc2C1 (stereo not given),inactive
10,CC(=O)N1Cc2ccccc2CC2(CCN(Cc3ccccn3)CC2)C1,inactive
11,CCN(CC)CCn1c(=N)n(CC(=O)c2ccc(Br)s2)c2ccccc21,5.31 µM (active)
12,F[C@@H]1CN(CC2CC2)C[C@@H]1OCc1nc2ccccc2o1,inactive
13,O=C(NCc1cccs1)c1ccc(CN2C(=O)NC3(CCS(=O)(=O)CC3)C2=O)cc1,inactive
14,O=C(CCl)N(c1ccccc1)c1c[nH]c2ccccc12,2.11 µM (active)
15,COC(=O)[C@]1(C)CCC[C@@]2(C)C3CC[C@@]4(C)C[C@]3(CCC21)CC(=O)N4Cc1ccc(OC)cc1 (stereo not given in full),3.76 µM (active)
16,CCCOc1cccc(C2c3c(oc4ccc(F)cc4c3=O)C(=O)N2Cc2ccc3c(c2)OCO3)c1 (stereo not given),inactive
17,Cc1ccc2[nH]c(C(=O)Nc3ccc(F)cc3)cc2c1,inactive
18,Cc1nc(-c2cccc(Cl)c2)n(CC(=O)NCc2ccc(F)cc2)c(=O)c1CCO,inactive
19,COc1ccc(N2CCN(c3cc(C4CC(N)C4)nc(N)n3)CC2(C)C)cc1 (stereo not given),2.99 µM (active)
20,COc1cccc(CN2C(=O)OC3(CCN(Cc4ccc5c(c4)CCO5)CC3)C2(C)c2cccnc2)c1 (stereo not given),4.73 µM (active)
21,Oc1ccccc1CN1CCOC[C@H]1c1ncc(-c2ccc(C(F)(F)F)cc2)[nH]1,4.85 µM (active)
22,COCC(=O)N[C@H]1C[C@@H](CO)N(Cc2cn[nH]c2-c2ccccc2)C1,inactive
23,O=C(c1ccco1)N1CCC(Oc2ccccc2-c2nc(-c3ccccc3)no2)C1 (stereo not given),inactive
24,COc1ccc([S+](=O)([O-])N2CCC(N3Cc4cccn4C3=O)CC2)cc1,inactive

row,Compound,Potency
1,C=C(C)COc1ccc(-c2[nH]ncc2Oc2ccccc2OCC)c(O)c1,2.99 µM (active)
2,CC(C)(C)c1ccc(-c2noc(-c3ncn4c3COC(c3ccc(F)cc3)C4)n2)cc1 (stereo not given),15 µM (active)
3,Cc1ccc(-c2cc3c(=O)n(CCNC(=O)c4cccnc4)ccn3n2)c(C)c1,inactive
4,COc1cc(O)c(C(CCN2CCOCC2)c2ccc3c(c2)OCO3)c(OC)c1 (stereo not given),4.22 µM (active)
5,CCCCCCNC(=O)Cc1csc2nc(C)c(-c3cc(C)n(-c4cccc(C)c4)n3)c(=O)n12,15 µM (active)
6,COc1cc(C2NC(=O)c3c(sc4c3CCN(C)C4)N2)cc(OC)c1OC (stereo not given),inactive
7,COc1ccc(-c2cn(C)c(=O)n3cc(COc4ccc(Cl)cc4)nc23)cn1,inactive
8,Cc1sc2ncnc(NCC3(N4CCOCC4)CCCCC3)c2c1C,inactive
9,O=C(N[C@@H]1CN(c2ncccn2)C[C@H]1CO)c1cc2ccccc2[nH]1,inactive
10,c1ccc(Oc2ccc(Nc3cnc4ccc(N5CCOCC5)nn34)cc2)cc1,7.69 µM (active)
11,CCOC(=O)c1cc(Sc2ccccc2N)cc(C(=O)OCC)n1,inactive
12,CCC(Oc1ccccc1)C(=O)Nc1cc(C(F)(F)F)ccc1N1CCOCC1 (stereo not given),7.5 µM (active)
13,Cn1cc(C(=O)NCCN2CCN(c3cccc(Cl)c3)CC2)c2c3ccccc3n(C)c2c1=O,4.73 µM (active)
14,O=C1CCC2(CCCO2)CCN1Cc1ccccc1 (stereo not given),inactive
15,O=C(CSc1nnc(Cc2cccs2)n1-c1ccc(Cl)cc1)NCc1ccc2c(c1)OCO2,inactive
16,O=C(Cc1ccccc1O)NCc1cccnc1Oc1ccc(F)cc1F,inactive
17,CCCc1nc2ccc(NC(=O)c3cccs3)cc2c(=O)n1Cc1ccc(Cl)cc1,8.41 µM (active)
18,CCOc1cc(C2CC(=O)NC3=C2C(=O)C(C(=O)OC)C(C)C3)cc(Br)c1O (stereo not given),6.68 µM (active)
19,CN1C(=O)COC[C@@H]1[C@H](O)c1ccc(NC(=O)c2ccccc2)cc1,inactive
20,CCNc1nc(NC(C)(C)C)nc(N2CCCC2)n1,2.37 µM (active)
21,CCOC(=O)c1c(S(=O)(=O)N2CCCC(C(=O)N3CCN(c4cccc(C)c4C)CC3)C2)c(C)n(C)c1C (stereo not given),1.06 µM (active)
22,Cc1noc(C)c1-c1cc2cc(CN(C)C)oc2c(NCCc2ccccc2)n1,13.7 µM (active)
23,CCN1CCN(c2cc(C)c3cc(NC(=O)c4ccc(Br)o4)ccc3n2)CC1,6.68 µM (active)
24,CCCCOCc1cc(CN2CCN(c3cccc(Cl)c3)CC2)c(O)c2ncccc12,6.68 µM (active)

row,Compound,Potency
1,COc1ccc2c(c1)C1(Nc3ccccc3-c3nc4ccccc4n31)C(=O)N2 (stereo not given),0.596 µM (active)
2,COc1ccc(N2CCN(C(c3cc4ccc(C)cc4[nH]c3=O)c3nnnn3C3CCCC3)CC2)cc1 (stereo not given),6.68 µM (active)
3,Cc1ccc(-c2nc3n(n2)C(c2ccccc2Cl)C=C(c2ccc(Cl)cc2)N3)cc1 (stereo not given),9.44 µM (active)
4,COc1ccc(C(=O)N[C@@H]2CCC[C@@H]2C(=O)N2CCN(C(=O)c3ccco3)CC2)cn1,inactive
5,Cc1cc(C)n(-c2nc3cc(Cl)ccc3nc2N2CCN(c3ccccc3F)CC2)n1,inactive
6,CCCn1c(=N)c(C(=O)NC2CCCCC2)cc2c(=O)n3cc(C)ccc3nc21,inactive
7,COc1cccc(NC(=O)[C@@H]2C[C@H](c3cccc(C(F)(F)F)c3)N(Cc3cnn(C)c3)C2)c1,inactive
8,CN(C)CCNC(=O)c1ccc2c(c1)N(Cc1c(F)cccc1Cl)C(=O)c1ccccc1S2,2.11 µM (active)
9,COc1cnc(-c2ccccn2)nc1N(C)c1ccccc1,5.96 µM (active)
10,C=CCc1c(C)[nH]c2ccc(C)cc2c1=O,inactive
11,COc1ccc(CNCC(O)(c2ccc(Cl)cc2)c2ccc(Cl)cc2)cc1,1.5 µM (active)
12,CN1c2cc(C(=O)Nc3ccc(F)cc3)ccc2C(=O)N2CCCCC21 (stereo not given),inactive
13,O=C(Nc1ccc2c(c1)C(=O)N1CCC[C@H]1C(=O)N2)c1cc(-c2ccccc2)n[nH]1,inactive
14,CN(C(=O)Cn1c(=O)n(Cc2ccc(C(=O)NCc3ccc4c(c3)OCO4)cc2)c(=O)c2ccccc21)c1ccccc1,inactive
15,CCOC(=O)CCCOc1cccn2c(=O)c(-c3cc(C)n(-c4ccc(Cl)cc4)n3)c(C)nc12,10.6 µM (active)
16,COc1cccc(NC(=O)c2ccc(NCCCN3CCC(C)CC3)c([N+](=O)[O-])c2)c1,7.5 µM (active)
17,CNC(=O)[C@@H]1C[C@H](Oc2cccnc2)CN1S(=O)(=O)c1ccc2c(c1)CCC2,inactive
18,CC(=O)C1=C(c2ccccc2)N(C(C)=O)n2c(nnc2C2CCCCC2)S1,4.22 µM (active)
19,COc1ccc(-c2ccc(SCc3ccccn3)nn2)cc1OC,inactive
20,COc1cccc(OCCn2cc(C(=O)c3ccco3)c3ccccc32)c1,inactive
21,Cc1cc(N2CCC(C)CC2)nc(-n2nc(C)cc2C)n1,2.99 µM (active)
22,COCCNC(=O)C[C@@H]1C[C@H]2O[C@H](CN)[C@@H](O)[C@H]2O1,inactive
23,CCn1c(N2CCC(C)CC2)nc2c1c(=O)n(C)c(=O)n2C,5.96 µM (active)
